The source of these data is PubChem BioAssay (NCATS).

Inconclusive results are not listed. Active and inactive are the calls of the source. Calls come from the whole dose curve; as a rule, active = well fitted curve in the direction sought with a large enough effect; inconclusive = small, poorly fitted or top-dose-only effect, or another doubt; inactive = no such curve, though single readings can be large; an effect the other way counts as inactive or inconclusive.

The test system of experiment [1] is MCC-26. Nature of the experiment: qHTS assay to identify novel small-molecules to repurpose for Merkel cell carcinoma treatment (AID 1296009). Note: nearly all actives have a fitted effect of over 60% in size. Note: potency is the fitted concentration of half-maximal effect. Particulars: MCC and control cell lines, CellTiter-Glo viability, 72 h; series mostly up to 46 µM. Summed up: (§1)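 After compound transfer in DMSO, plates were kept 72 hr at 37 degree celsius. Luminescent ATP signal from CellTiter-Glo served as viability measure, normalized against DMSO and no-cell controls.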
Background: Quantitative high-throughput screening tests each substance at several concentrations.

For experiment [2], the system named is MKL-1. The description is as above. Particulars: MCC and control cell lines, CellTiter-Glo viability, 72 h; series mostly up to 46 µM. Summed up: as §1
The subject of experiment [3] is MKL-2. The experiment is described as above. Particulars: MCC and control cell lines, CellTiter-Glo viability, 72 h; series mostly up to 46 µM. The gist of the method:
as §1
Background: Cellular ATP, detected with luciferase, serves as a proxy for viable cell number.

For experiment [4], the system named is UISO. Described as above. Particulars: MCC and control cell lines, CellTiter-Glo viability, 72 h; series mostly up to 46 µM. Summed up:
as §1

Experiment [5] has as its system WaGa. The description is as above. Particulars: MCC and control cell lines, CellTiter-Glo viability, 72 h; series mostly up to 46 µM. Summed up:
as §1

For experiment [6], the system named is C33A. Nature of the experiment: Primary qHTS to identify gynecologic anti-cancer compounds using libraries of approved drugs and bioactive compounds (AID 1345084). Note: nearly all actives have a fitted effect of over 55% in size. Particulars: Gynecologic cancer cell panel viability, ATPlite luminescence, 48 h; series mostly up to 57.5 µM. The gist of the method: (§2)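 Cells, 1,000 per well, were allowed to settle for 16 h at 37 C before compound addition. Five concentrations were tested for 48 h, and viability was read by ATPlite luminescence after 15 min at room temperature.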

Experiment [7] relates to CASKI. The experiment is described as above. Particulars: Gynecologic cancer cell panel viability, ATPlite luminescence, 48 h; series mostly up to 57.5 µM. The gist of the method:
as §2

Experiment [8] deals with Es-2. Described as above. Particulars: Gynecologic cancer cell panel viability, ATPlite luminescence, 48 h; series mostly up to 57.5 µM. The gist of the method: as §2
Experiment [9] has as its system CAOV3. The description is as above. Particulars: Gynecologic cancer cell panel viability, ATPlite luminescence, 48 h; series mostly up to 57.5 µM. Summed up:
as §2

As for `CCOC(=O)c1c(C(C#N)=CN)c2ccc(Cl)c(Cl)c2n1C`, the Potency result in experiment [1], in experiment [2], in [3], in experiment [4] and in experiment [5] was “inactive” in each case.

As for `CC=C(C)C(=O)O[C@H]1C(C)=C2[C@@H]3OC(=O)[C@@](C)(O)[C@@]3(O)[C@@H](OC(=O)CCC)C[C@](C)(OC(C)=O)[C@@H]2[C@@H]1OC(=O)CCCCCCC`, the Potency in experiment [1] was 1.32 µM (active); in [2], 11.8 µM (active); in experiment [3] it was 3.72 µM (active); in [4], 235 nM (active); in experiment [5] it was 1.66 µM (active).

On to `C[C@@H]1[C@H](O)[C@@H](C)C=CC=CCCC=CC=CC=CC=C[C@H](O[C@H]2O[C@@H](C)[C@H](O)[C@@H](N)[C@@H]2O)CC2O[C@](O)(C[C@@H](O)[C@H](O)CC[C@@H](O)C[C@@H](O)C[C@@H](O)CC(=O)O[C@H]1C)C[C@H](O)[C@H]2C(=O)O`, for which the Potency entry in [1], in experiment [2], in [3], in [4] and in experiment [5] was “inactive” throughout.

`O=C(NCC1CCOCC1)c1cnc(Nc2ccc(Cl)cc2Cl)nc1C(F)(F)F`: the Potency entry in experiment [1], in experiment [2], in [3], in experiment [4], in experiment [5] and in [6] was “inactive” in each case. Also, the Potency result in experiment [7] and in [8] was “inactive” in each case.

As for `C#C[C@]1(O)C=C[C@@H]2[C@@H]3CCC4=CC(=O)CC[C@@H]4[C@H]3CC[C@@]21CC`, the Potency entry in experiment [1], in experiment [2], in experiment [3], in experiment [4] and in experiment [5] was “inactive” each time.

Take `O=C(O)COc1nc(Cl)c(Cl)cc1Cl`: the Potency entry in experiment [1], in experiment [2], in [3], in experiment [4], in experiment [5] and in experiment [6] was “inactive” throughout. In addition, the Potency result in experiment [7] and in experiment [8] was “inactive” each time.

In the case of `COC1=CC(C)=C[C@@H](C)[C@@H](O)[C@@H](C)CC(C)=CC=C[C@H](OC)[C@H]([C@@H](C)[C@@H](O)[C@H](C)[C@@]2(O)C[C@@H](O)[C@H](C)[C@@H](C(C)C)O2)OC1=O`, the Potency was 4.69 µM (active) in experiment [1]; 0.118 µM (active) in [2]; 0.105 µM (active) in experiment [3]; 41.8 nM (active) in [4]; 0.118 µM (active) in experiment [5].

Take `O=C(N[C@@H](COc1ccc2[nH]c(=O)[nH]c2c1)c1ccccc1)c1cccn(Cc2ccc(F)c(F)c2)c1=O`: the Potency result in [1], in experiment [2], in [3], in experiment [4], in experiment [5] and in experiment [6] was “inactive” throughout. The Potency entry in experiment [7] and in [8] was “inactive” in each case.

Consider `CSCC[C@@H](NC(=O)[C@@H](Cc1ccccc1)NC(=O)CNC(=O)CNC(=O)[C@@H](N)Cc1ccc(O)cc1)C(=O)O`, for which the Potency entry in experiment [1], in [2], in experiment [3], in [4] and in experiment [5] was “inactive” each time.

Regarding `O=C(O)COc1ccccc1`, the Potency entry in experiment [1], in [2], in experiment [3], in experiment [4], in [5] and in [6] was “inactive” throughout. In addition, the Potency entry in experiment [9], in [7] and in experiment [8] was “inactive” in each case.

Turning to `CC(N[C@H]1C[C@H]1c1ccccc1)c1ccc2c(c1)OCCO2` (stereo not given in full), the Potency result in experiment [1], in [2], in [3], in [4], in [5] and in experiment [6] was “inactive” in each case. Also, the Potency entry in experiment [7] and in experiment [8] was “inactive” throughout.

For `COC(=O)c1cncn1C(C)c1ccccc1` (stereo not given), the Potency result in [1], in experiment [2], in experiment [3], in experiment [4], in experiment [5] and in experiment [6] was “inactive” throughout. Besides, the Potency entry in experiment [9], in experiment [7] and in [8] was “inactive” throughout.

As to `O=C(O)C(Cl)Cl`, the Potency result in experiment [1], in [2], in experiment [3], in experiment [4], in experiment [5] and in experiment [6] was “inactive” throughout. The Potency result in [9], in experiment [7] and in experiment [8] was “inactive” in each case.

Regarding `C[C@H]1CCCC=CC2C[C@H](O)C[C@@H]2[C@H](O)C=CC(=O)O1` (stereo not given in full), the Potency result in [1], in [2], in experiment [3], in experiment [4] and in experiment [5] was “inactive” in each case.

Consider `O=C(O)c1cc(Oc2ccc(C(F)(F)F)cc2Cl)ccc1[N+](=O)[O-]`, for which the Potency entry in experiment [1], in experiment [2], in experiment [3], in [4], in [5] and in experiment [6] was “inactive” throughout. Besides, the Potency entry in experiment [9], in [7] and in experiment [8] was “inactive” in each case.

Turning to `O=C(O)CNC(=O)c1c(O)c2ccccc2n(Cc2ccccc2)c1=O`, the Potency result in experiment [1], in [2], in experiment [3], in experiment [4], in experiment [5] and in [6] was “inactive” throughout. In addition, the Potency entry in [9], in experiment [7] and in [8] was “inactive” in each case.

With `COc1cc2cc(c1Cl)N(C)C(=O)C[C@H](OC(=O)C(C)C)[C@]1(C)O[C@H]1[C@H](C)[C@@H]1C[C@@](O)(NC(=O)O1)[C@H](OC)C=CC=C(C)C2`, the Potency result in experiment [1], in [2], in experiment [3], in experiment [4] and in experiment [5] was “inactive” each time.

Take `C[C@]12COC(=O)C[C@@H]1CC[C@@H]1[C@H]2CC[C@@]2(C)[C@H]1CC[C@]2(C)O`: the Potency result in experiment [1], in experiment [2], in experiment [3], in experiment [4] and in experiment [5] was “inactive” each time.

As for `OCCCBr`, the Potency entry in experiment [1], in [2], in experiment [3], in [4], in [5] and in experiment [6] was “inactive” in each case. The Potency result in experiment [9], in [7] and in [8] was “inactive” each time.

Take `O=c1[nH]c2ccccc2n1C1CCN(Cc2ccc(-c3[nH]c4cc5ncnc5cc4nc3-c3ccccc3)cc2)CC1`: the Potency result in [1], in experiment [2], in experiment [3], in [4] and in experiment [5] was “inactive” each time.

With `CCCCC(CC)COC(=O)c1ccccc1C(=O)OCC(CC)CCCC` (stereo not given), the Potency result in [1], in experiment [2], in [3], in experiment [4], in experiment [5] and in [6] was “inactive” each time. Besides, the Potency result in [9], in experiment [7] and in [8] was “inactive” each time.

`CN(C)[C@@H]1C(=O)C(C(N)=O)=C(O)[C@@]2(O)C(=O)C3=C(O)c4c(O)cccc4[C@@](C)(O)[C@H]3[C@H](O)[C@@H]12`: the Potency result in experiment [1], in [2], in experiment [3], in experiment [4] and in experiment [5] was “inactive” throughout.

Regarding `CN1[C@H]2CC(O)C[C@H]1[C@H]1O[C@H]12` (stereo not given in full), the Potency entry in [1], in experiment [2], in experiment [3] and in experiment [5] was “inactive” in each case.

On to `ClC1=C(Cl)[C@]2(Cl)[C@@H]3[C@@H]4C[C@@H]([C@H]5O[C@@H]45)[C@@H]3[C@@]1(Cl)C2(Cl)Cl`, for which the Potency result in [1], in experiment [2], in [3], in [6], in experiment [7] and in experiment [8] was “inactive” in each case.
